± gives the standard deviation of the averaged measurements.
Experiments:
Experiment in all cases: cell viability (% of vehicle); higher = less cytotoxic
Conditions in all cases: 10 µM; 72 h
[1] = tested on: HCI01 (cells of a triple-negative basal-like breast cancer xenograft)
[2] = tested on: HCI03 (cells of an ER-positive luminal breast cancer xenograft)
[3] = tested on: HCI09 (cells of a triple-negative luminal androgen receptor type breast cancer xenograft)
[4] = tested on: HCI11 (cells of an ER-positive luminal breast cancer xenograft)
[5] = tested on: HCI13 (cells of an ER-positive luminal breast cancer xenograft)
[6] = tested on: HCI16 (cells of a triple-negative basal-like breast cancer xenograft)
[7] = tested on: UCD52 (cells of a triple-negative basal-like breast cancer xenograft)
[8] = tested on: WHIM2 (cells of a triple-negative basal-like breast cancer xenograft)
[9] = tested on: WHIM30 (cells of a triple-negative basal-like breast cancer xenograft)
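Also: PDX cells carrying CMV promoter-driven luciferase, viability read as total photon flux per second by IVIS imaging following D-luciferin, vehicle control 0.1% DMSO.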

| SMILES | cell viability [1] | cell viability [2] | cell viability [3] | cell viability [4] | cell viability [5] | cell viability [6] | cell viability [7] | cell viability [8] | cell viability [9] |
| --- | --- | --- | --- | --- | --- | --- | --- | --- | --- |
| COc1ccc(CN(CCN(C)C)c2ccccn2)cc1.O=C(O)/C=C\C(=O)O [Mepyramine maleate] | 93.8 ± 18 | 133 | 88.5 ± 12 | 93.9 | 85.6 ± 8.7 | 107 | 112 ± 8.7 | 94.4 ± 8.4 | 111 ± 6 |
| CN(C)CCCOc1nn(Cc2ccccc2)c2ccccc12.Cl [Benzydamine HCl] | 171 ± 76 | 85.4 | 79 ± 16 | 104 | 66.2 ± 11 | 163 | 100.3 ± 0.44 | 116 ± 6.4 | 123 ± 18 |
| C[N+]1(C)CCC(OC(=O)C(O)(c2ccccc2)C2CCCC2)C1.[Br-] (stereo unspecified) [Glycopyrrolate] | 110 ± 5.3 | 152 | 123 ± 51 | 99.3 | 117 ± 12 | 94.8 | 95.6 ± 5.1 | 100 ± 5.2 | 83.6 ± 6.5 |
| Cc1ccc2c(Cl)cc(Cl)c(O)c2n1 [Chlorquinaldol] | 102 ± 27 | 109 | 31.6 ± 15 | 52.7 | 105 ± 17 | 105 | 69.6 ± 16 | 94.2 ± 31 | 94 ± 5.7 |
| COc1ccc2cccc(CCNC(C)=O)c2c1 [Agomelatine] | 92.5 ± 10 | 139 | 99.7 ± 4.7 | 92.4 | 89.4 ± 2.2 | 105 | 86.1 ± 12 | 89.9 ± 20 | 136 ± 11 |
| C=C1CCN(C(C)C(O)(Cn2cncn2)c2ccc(F)cc2F)CC1 (stereo unspecified) [Efinaconazole] | 119 ± 22 | 148 | 83.3 ± 19 | 91.5 | 126 ± 8.9 | 165 | 85.4 ± 5.2 | 95.9 ± 5.9 | 161 ± 25 |
| CC(C)(Oc1ccc(CCNC(=O)c2ccc(Cl)cc2)cc1)C(=O)O [Bezafibrate] | 108.4 ± 0.24 | 101 | 95.5 ± 17 | 104 | 97.3 ± 2.6 | 123 | 101 ± 8.8 | 112 ± 14 | 113 ± 6.7 |
| O=C([O-])c1ccccc1O.[Na+] [Sodium salicylate] | 96.1 ± 24 | 121 | 100 ± 7.2 | 91.4 | 107 ± 12 | 124 | 85.6 ± 3.5 | 89.1 ± 15 | 94.4 ± 3.4 |
| CC(=O)OCC[N+](C)(C)C.[Cl-] [Acetylcholine Chloride] | 104 ± 23 | 85.8 | 95.1 ± 7.5 | 87.1 | 101 ± 9.6 | 97.8 | 69.3 ± 1.8 | 96.7 ± 6.8 | 107 ± 21 |
| CN1CCC(=C2c3ccccc3CCc3sccc32)CC1.O=C(O)CC(O)C(=O)O [Pizotifen Malate] | 100 ± 41 | 105 | 74.7 ± 3.8 | 97.9 | 167 ± 21 | 111 | 82.7 ± 2.5 | 68.9 ± 11 | 173.9 ± 0.85 |
| CC(C)NCC(O)COc1ccc(COCCOC(C)C)cc1.O=C(O)C=CC(=O)O (stereo unspecified) [Bisoprolol fumarate] | 129.4 ± 0.93 | 129 | 102 ± 30 | 113 | 93.1 ± 1.1 | 96.1 | 86.1 ± 8.9 | 93.9 ± 16 | 120 ± 2.5 |
| CN=C(NC#N)NCCSCc1nc[nH]c1C [Cimetidine] | 136 ± 22 | 124 | 93.85 ± 0.84 | 101 | 102 ± 16 | 115 | 88.1 ± 5.3 | 87.8 ± 19 | 120 ± 4.4 |
| O=c1ccn(C2OC(CO)C(O)C2O)c(=O)[nH]1 (stereo unspecified) [Uridine] | 106 ± 10 | 115 | 100.8 ± 0.17 | 100 | 103 ± 21 | 104 | 85.6 ± 2.8 | 89.7 ± 4.7 | 131 ± 9.8 |
| CC12C=CC(=O)NC1CCC1C2CCC2(C)C(C(=O)Nc3cc(C(F)(F)F)ccc3C(F)(F)F)CCC12 (stereo unspecified) [Dutasteride] | 129 ± 13 | 107 | 114 ± 15 | 92.4 | 123 ± 1.7 | 111 | 100 ± 4.5 | 90.3 ± 22 | 142 ± 12 |
| Cc1ncc(CO)c(CO)c1O.Cl [Pyridoxine HCl] | 89.2 ± 31 | 121 | 90.1 ± 4.5 | 91.9 | 117 ± 18 | 107 | 99.9 ± 5.3 | 86.6 ± 2.4 | 100 ± 3.4 |
| CN1CCN(C2=c3ccccc3=Nc3ccc(Cl)cc3N2)CC1 [Clozapine] | 95.4 ± 14 | 130 | 101 ± 11 | 87.2 | 106 ± 1.6 | 123 | 83.6 ± 11 | 85.298 ± 0.078 | 122 ± 15 |
| CN(C)CC(c1ccc(O)cc1)C1(O)CCCCC1 (stereo unspecified) [Desvenlafaxine] | 84 ± 2.4 | 118 | 92.5 ± 18 | 80.5 | 90.1 ± 13 | 126 | 92.2 ± 9.2 | 79.9 ± 7.9 | 124 ± 7.7 |
| Cn1nnc2c(C(N)=O)ncn2c1=O [Temozolomide] | 136 ± 12 | 125 | 105 ± 15 | 111 | 122 ± 17 | 136 | 97.8 ± 28 | 117 ± 5.3 | 107 ± 16 |
| COc1cc(Nc2ncc3c(n2)-c2ccc(Cl)cc2C(c2c(F)cccc2OC)=NC3)ccc1C(=O)O [MLN8237 (Alisertib)] | 80 ± 15 | 118 | 106 ± 32 | 100 | 94.9 ± 14 | 87.9 | 64.6 ± 12 | 80.1 ± 8.5 | 156 ± 12 |
